The source of these data is PubChem BioAssay AID933 (National Center for Advancing Translational Sciences (NCATS), 2007).

Inconclusive results are not listed. A number with no mark means an inactive call. Calls of active or inactive are those of the source. Calls come from the whole dose curve; as a rule, active = well fitted activation curve with a large enough effect in the signal ratio, with a control signal flat; inconclusive = small, poorly fitted or top-dose-only effect, or a change in a side signal; inactive = flat fitted curve, though single readings scatter; the % refers to the signal ratio.
Potency is the fitted concentration of half-maximal effect.

The target in this experiment is Thyrotropin receptor (Homo sapiens) (UniProt P16473). Nature of the experiment: Secondary Concentration-Response Assay for Agonists of the Thyroid Stimulating Hormone Receptor: HTRF Activity Detection. For activation: % of control where 0% means no effect. The settings on record: HEK293-TSHR cells, cAMP HTRF ratio, 30 min; series mostly up to 91.7 µM; activation: at the top concentration. The method in brief: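 cAMP accumulation was detected by antibody-based HTRF, excitation 330 nm, emissions 615 and 660 nm. Compounds acted for 30 min at room temperature on stably TSHR-transfected HEK 293 cells, with phosphodiesterase inhibitor RO 20-1724 (100 uM) in the medium.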
Sequence of Thyrotropin receptor (Homo sapiens) (P16473 whole entry, looked up): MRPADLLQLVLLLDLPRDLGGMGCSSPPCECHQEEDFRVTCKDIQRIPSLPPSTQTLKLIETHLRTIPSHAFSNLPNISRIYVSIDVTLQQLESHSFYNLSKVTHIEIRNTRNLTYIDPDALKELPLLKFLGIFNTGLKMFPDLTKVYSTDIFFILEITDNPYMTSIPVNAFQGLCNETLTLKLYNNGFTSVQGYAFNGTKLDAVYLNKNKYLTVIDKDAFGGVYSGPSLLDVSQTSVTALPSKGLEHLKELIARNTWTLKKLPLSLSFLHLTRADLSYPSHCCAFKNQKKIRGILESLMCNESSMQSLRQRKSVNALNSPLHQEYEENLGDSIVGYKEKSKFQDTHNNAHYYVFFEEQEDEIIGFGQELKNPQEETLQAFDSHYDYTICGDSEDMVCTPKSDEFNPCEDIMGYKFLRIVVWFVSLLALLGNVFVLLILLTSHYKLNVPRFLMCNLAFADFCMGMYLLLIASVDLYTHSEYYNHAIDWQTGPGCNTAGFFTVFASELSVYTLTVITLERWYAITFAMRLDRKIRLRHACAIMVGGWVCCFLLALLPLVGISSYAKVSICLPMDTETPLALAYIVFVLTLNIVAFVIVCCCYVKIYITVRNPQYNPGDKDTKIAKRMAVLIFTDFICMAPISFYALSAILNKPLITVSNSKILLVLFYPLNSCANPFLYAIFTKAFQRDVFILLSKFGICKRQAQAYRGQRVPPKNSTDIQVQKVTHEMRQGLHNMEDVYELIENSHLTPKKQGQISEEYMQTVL
Background: TR-FRET usually uses a lanthanide donor and a delayed reading to cut background.
As for `COc1ccc(C2Nc3ccccc3C(=O)N2Cc2ccccc2)cc1Oc1ccc(NC(C)=O)cc1` (stereo unspecified), the “activation” value is 7.11%.
`COc1ccc(/C=N/n2cncn2)cc1COc1ccc(NC(C)=O)cc1`: the “activation” value was 1.15%.
Consider `COc1ccc(C2Nc3ccccc3C(=O)N2Cc2ccc(C(F)(F)F)cc2)cc1COc1ccc(NC(C)=O)cc1` (stereo unspecified), for which the “activation” value is 21.4%.
Take `COc1ccc(C2Nc3ccccc3C(=O)N2Cc2ccco2)cc1COc1c(C)cccc1C` (stereo unspecified): the “activation” value was 1.67%.
In the case of `CCN(CC)CCN1C(=O)c2ccccc2NC1c1ccc(OC)c(COc2ccc(NC(C)=O)cc2)c1` (stereo unspecified), the “activation” value is 2.5%.
As to `COc1cc(OC)cc(-c2nnc(SCC(=O)N(C(C)C)C(C)C)o2)c1`, the activation was 0.0275% [at 0.00035 µM].
In the case of `COc1ccc(C2Nc3ccccc3C(=O)N2c2ccc(C)cc2)cc1Cn1nnc2ccccc21` (stereo unspecified), the “activation” value is 1.53%.
Take `COc1ccc(N2C(=O)c3ccccc3NC2c2ccc(OC)c(COc3ccccn3)c2)cc1` (stereo unspecified): the Potency entry was “inactive”.
Consider `COc1ccc(C2Nc3ccccc3C(=O)N2CC(C)(C)C)cc1COc1ccc(NC(C)=O)cc1` (stereo unspecified), for which the “activation” value was 19.3%.
In the case of `O=C1c2ccccc2NC(c2ccc(Cl)cc2Cl)N1Cc1ccccc1` (stereo unspecified), the “activation” value was 1.15%.
In the case of `COc1ccc(-c2ccc(-c3noc(C)n3)c(OC)n2)cc1`, the activation was -0.214% [at 0.00035 µM].
Consider `CC(=O)Nc1ccc(OCc2cccc(-c3nc4ccccc4c(=O)n3Cc3ccco3)c2)cc1`, for which the “activation” value is 6.74%.
As for `COc1cccc(OCc2cc(C3Nc4ccccc4C(=O)N3Cc3ccco3)ccc2OC)c1` (stereo unspecified), the “activation” value is 0.612%.
For the compound `COc1ccc(C2Nc3ccccc3C(=O)N2c2ccc(F)cc2)cc1COc1ccc(NC(C)=O)cc1` (stereo unspecified), the “activation” value is 7.79%.
In the case of `CCN(CC)CCN1C(=O)c2ccccc2NC1c1cc(OC)c(OC)c(OC)c1` (stereo unspecified), the “activation” value is 0.196%.
On to `COc1ccc(C2Oc3ccccc3C(=O)N2Cc2ccccc2)cc1COc1ccc(NC(C)=O)cc1` (stereo unspecified), for which the Potency is 12.6 µM (active).
Turning to `COc1ccc(C2Nc3ccccc3C(=O)N2Cc2ccccc2)cc1COc1cccc(Cl)c1` (stereo unspecified), the “activation” value was -1.52%.
For `COc1ccc(C2Nc3ccccc3C(=O)N2Cc2ccco2)cc1COc1ccc(N)cc1` (stereo unspecified), the “activation” value is 30.9%.
As to `COc1ccc(C2Nc3ccccc3C(=O)N2CCc2ccccc2)cc1COc1ccc(NC(C)=O)cc1` (stereo unspecified), the Potency is 7.94 µM (active).
Turning to `CN1C(=O)c2ccccc2N(C)C1c1ccc2c(c1)OCO2` (stereo unspecified), the “activation” value was 0.767%.
As to `COc1cc(OC)cc(C(=O)N(Cc2ccco2)Cc2cccs2)c1`, the “activation” value was -0.173%.
As for `COc1ccc(C2Nc3ccccc3C(=O)N2Cc2ccccc2)cc1COc1ccc([N+](=O)[O-])c(C)c1` (stereo unspecified), the “activation” value was 1.38%.
For `O=C(COC(=O)C12CC3CC(CC(Br)(C3)C1)C2)NCc1ccco1`, the Potency is 10 µM (active).
In the case of `CCN(CC)CCN1C(=O)c2ccccc2NC1c1ccccc1F` (stereo unspecified), the “activation” value was 1.17%.
Regarding `CCC(C)(C)n1nnnc1CN(Cc1ccco1)Cc1cc2cc3c(cc2[nH]c1=O)OCO3`, the activation was 0.108% [at 0.00035 µM].
On the same count and under the same terms, the value for `O=C(CSc1nnc(-c2ccccc2)n1Cc1ccco1)Nc1ccc2c(c1)OCCO2` was -0.544% [at 0.00035 µM].
On to `COc1ccc(C2Nc3ccccc3C(=O)N2Cc2ccco2)cc1COc1ccc([N+](=O)[O-])cc1` (stereo unspecified), for which the “activation” value is 0.732%.
With `Cc1nn(C)c(C)c1S(=O)(=O)N(CC(=O)Nc1nccs1)c1ccc(C(C)C)cc1`, the activation was 0.117% [at 0.00035 µM].
Still for that read-out and setting: the value for `COc1cccc2cc(C(=O)N(Cc3cccs3)Cc3cccs3)c(=O)oc12` was 2.56%.
`COc1ccc(C2Nc3ccccc3C(=O)N2Cc2ccc(Cl)cc2)cc1COc1ccc(NC(C)=O)cc1` (stereo unspecified): the Potency was 3.16 µM (active).
On to `CCCN1C(=O)c2ccccc2NC1c1ccc(OC)c(COc2ccc([N+](=O)[O-])c(C)c2)c1` (stereo unspecified), for which the “activation” value is 1.36%.
Regarding `CCN(CC)CCN1C(=O)c2ccccc2NC1c1cccc(F)c1` (stereo unspecified), the “activation” value is 1.11%.
As for `COc1ccc(CN(Cc2ccccc2)C(=O)c2ccccc2N)cc1COc1ccc(NC(C)=O)cc1`, the Potency is 25.1 µM (active).
On to `Oc1ccccc1-c1cc(C(F)(F)C(F)F)nc(-c2ccccc2)n1`, for which the activation was 0.7% [at 0.00035 µM].
As to `COc1ccc(C2Nc3ccccc3C(=O)N2Cc2ccco2)cc1COc1ccc(NC(C)=O)cc1` (stereo unspecified), the Potency was 15.8 µM (active).
`CCCN1C(=O)c2ccccc2NC1c1ccc(OC)c(COc2cccc(OC)c2)c1` (stereo unspecified): the “activation” value was 1.68%.
